Results reported in PubChem BioAssay (NCATS).
Records with an inconclusive call do not appear. The source made the active and inactive calls. Calls come from the whole dose curve; as a rule, active = well fitted curve in the direction sought with a large enough effect in the signal ratio (not every such curve was filed as active); inconclusive = small, poorly fitted or top-dose-only effect, or effect the other way, or a change in a side signal; inactive = no such curve, though single readings can be large or run the other way; the % refers to the signal ratio.

molecular target: Tyrosine-protein phosphatase non-receptor type substrate 1 (Homo sapiens) + Leukocyte surface antigen CD47 (Homo sapiens) (UniProt P78324+Q08722); assay: CD47-SIRPalpha protein protein interaction - HTRF assay qHTS validation (AID 1347058); details: TR-FRET HTRF CD47-His / biotin-SIRPalpha binding, ratio 665/615; series mostly up to 38.3 µM
In short: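 Soluble extracellular domains (6His-CD47, Avi-tag-biotinylated SIRPalpha) in PBS pH 7.4 with 0.05% IGEPAL CA-630. Compounds were preincubated 30 min at RT with CD47 and anti-His-Eu, then SIRPalpha and SAV-XL665 were added. TR-FRET 665/615 ratio.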

Sequence of Tyrosine-protein phosphatase non-receptor type substrate 1 (Homo sapiens) + Leukocyte surface antigen CD47 (Homo sapiens) (P78324 whole entry, looked up, the tested form may be a part): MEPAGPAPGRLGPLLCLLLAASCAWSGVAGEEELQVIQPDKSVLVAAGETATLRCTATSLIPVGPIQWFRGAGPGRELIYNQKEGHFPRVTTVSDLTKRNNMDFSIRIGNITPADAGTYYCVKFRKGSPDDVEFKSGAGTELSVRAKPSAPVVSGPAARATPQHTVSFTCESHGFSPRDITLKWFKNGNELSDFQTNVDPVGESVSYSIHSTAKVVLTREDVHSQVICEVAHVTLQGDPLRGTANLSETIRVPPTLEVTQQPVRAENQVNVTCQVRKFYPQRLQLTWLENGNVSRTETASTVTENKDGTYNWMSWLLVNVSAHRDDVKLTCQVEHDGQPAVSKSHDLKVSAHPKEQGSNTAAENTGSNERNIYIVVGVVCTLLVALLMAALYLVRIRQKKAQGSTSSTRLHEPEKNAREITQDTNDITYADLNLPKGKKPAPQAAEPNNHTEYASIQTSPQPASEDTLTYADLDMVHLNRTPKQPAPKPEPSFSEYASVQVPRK
Sequence of Tyrosine-protein phosphatase non-receptor type substrate 1 (Homo sapiens) + Leukocyte surface antigen CD47 (Homo sapiens) (Q08722 whole entry, looked up, the tested form may be a part): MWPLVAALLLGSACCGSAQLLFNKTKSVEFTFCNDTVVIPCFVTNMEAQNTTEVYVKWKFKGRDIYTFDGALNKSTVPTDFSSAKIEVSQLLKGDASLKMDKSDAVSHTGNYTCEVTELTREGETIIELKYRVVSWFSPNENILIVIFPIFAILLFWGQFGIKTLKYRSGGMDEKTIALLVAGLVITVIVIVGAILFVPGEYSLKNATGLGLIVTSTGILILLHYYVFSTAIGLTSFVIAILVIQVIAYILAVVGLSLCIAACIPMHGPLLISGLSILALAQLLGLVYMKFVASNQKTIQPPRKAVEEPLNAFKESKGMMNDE

SMILES	outcome
C#CCN[C@H](C)Cc1ccccc1	inactive
NCC(O)c1cc(O)c(O)cc1F (stereo not drawn)	inactive
NCCc1c[nH]c2ccc(C(N)=O)cc12	inactive
C[C@@H]1O[C@@H](O[C@H]2C[C@@H](O)[C@]3(CO)[C@@H]4C(CC[C@]3(O)C2)[C@@]2(O)CC[C@H]([C@@H]3COC(=O)C3)[C@@]2(C)C[C@H]4O)[C@H](O)[C@H](O)[C@H]1O (stereo partly drawn)	inactive
CC(N)Cc1c[nH]c2ccc(O)cc12 (stereo not drawn)	inactive
NNC(=O)c1ccc(O)cc1	inactive
C=CCN1CCC23c4c5ccc(O)c4O[C@H]2C(=O)CC[C@@]3(O)C1C5 (stereo partly drawn)	inactive
NC(=O)COc1c(F)cc(SCCNS(=O)(=O)c2ccccc2)cc1F	inactive
CNc1ccc2oc(C[C@H]3O[C@@]4(CC[C@H]3C)O[C@H]([C@H](C)C(=O)c3ccc[nH]3)[C@H](C)C[C@H]4C)nc2c1C(=O)O	inactive
NNC(N)=O	inactive
c1ccc2c(c1)[I+]c1ccccc1-2	inactive
Oc1ccc2c3c1O[C@H]1c4[nH]c5ccccc5c4C[C@@]4(O)C(C2)N(CC2CC2)CCC314 (stereo partly drawn)	inactive
NC(CCCCCP(=O)(O)O)C(=O)O (stereo not drawn)	inactive
O=C1C=CC(=O)C=C1	inactive
CCCN1CC[C@@H]2c3cc(O)ccc3CC[C@@H]21	inactive
OC1CCCCC1N1CCC(c2ccccc2)CC1 (stereo not drawn)	inactive
COC(=O)N1CCN(C(=O)Cc2ccc(Cl)c(Cl)c2)C(CN2CCCC2)C1 (stereo not drawn)	inactive
Cc1[nH]c2ccc(O)cc2c1CCN	inactive
NC(=O)c1ccc(OCC(O)CN2CC=C(c3ccc(F)cc3)CC2)cc1 (stereo not drawn)	inactive

SMILES	outcome
CCCN(CCC)[C@H]1CCc2c(F)ccc(O)c2C1	inactive
Cc1o[nH]c(=O)c1CC(N)C(=O)O (stereo not drawn)	inactive
CN(C(=O)Cc1ccc(Cl)c(Cl)c1)C(CN1CCCC1)c1cccc(OCC(=O)O)c1 (stereo not drawn)	inactive
Cc1cc([C@@H]2CCCN2C)on1	inactive
C[N+]1(C)CCc2cc3c(cc2[C@H]1[C@@H]1OC(=O)c2c1ccc1c2OCO1)OCO3	inactive
CCCN(CCC)C1Cc2cc(OC)c(OC)cc2C1	inactive
CCOC(=O)c1ncn2c1[C@@H]1CCCN1C(=O)c1cc(OC)ccc1-2	inactive
CCCN(CCC)CCc1ccc(O)c(O)c1	inactive
CC(N)c1cccc(Cl)c1Cl (stereo not drawn)	inactive
N[C@@]1(C(=O)O)CC[C@@H](C(=O)O)C1	inactive
CC12NC(Cc3ccccc31)c1ccccc12 (stereo not drawn)	inactive
c1ccc2c(N3CCNCC3)cccc2c1	inactive
C[N+]1(C)CCOC(O)(c2ccc(-c3ccc(C4(O)C[N+](C)(C)CCO4)cc3)cc2)C1 (stereo not drawn)	inactive
N=C(N)c1ccc(CS(=O)(=O)F)cc1	inactive
CC(N)Cc1c[nH]c2ccc(OCc3cccs3)cc12 (stereo not drawn)	inactive
O=C1CC[C@@]2(O)C3Cc4ccc(O)c5c4C2(CCN3CC2CC2)[C@H]1O5 (stereo partly drawn)	inactive
CCN1C[C@@]2(COC)C3[C@@H](OC)C4[C@@H]1C3([C@@H]1C[C@]3(O)[C@H](OC(=O)c5ccccc5)[C@@H]1[C@]4(OC(C)=O)[C@@H](O)[C@@H]3OC)[C@H](OC)C[C@H]2O	inactive
CCNC(=O)[C@H]1O[C@@H](n2cnc3c(N)ncnc32)[C@H](O)[C@@H]1O	inactive
CO[C@H]1CC=C2CCN3CCC4=C(CC(=O)OC4)[C@]23C1	inactive
